From PubChem
Marburg entry inh: blocks Marburg virus binding to or entry into cells. 1.8% of 300,000 active. Marburg virus pseudotyped entry inhibition, cell reporter. Potency, µM (series often up to 37.8 µM), for the others: top-dose activity change, negative = inhibition, most hits filed as inhibitors; calls by dose curve; tested in HEK293 cells
Sm TGR block: blocks Schistosoma mansoni thioredoxin glutathione reductase | Q962Y6 | purified TGR, DTNB reduction, TNB absorbance 405 nm | Potency, µM (highest dose often 114 µM), inactives show top-dose activity change, negative = inhibition, actives largely listed as inhibitors | 3% of 360,000 active | AID 485364; further: nearly all actives have a fitted effect of over 60% in size
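TGR 20 nM + NADPH 100 uM (dispensed conc.), cpd preinc 15 min RT; start with NADPH (500 uM addition) then DTNB (15 mM addition). Kinetic TNB absorbance, 405 nm filter. Four-parameter Hill fit across titration.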
Lassa entry inh: inhibitors of Lassa virus binding or cell entry | Lassa virus pseudotype entry inhibition, cell reporter | Potency, µM (doses to about 37.9 µM), without a hit: top-dose activity change, negative = inhibition, usual class: inhibitors | 1.2% of 300,000 active; calls by dose curve; tested in HEK293 cells; further: nearly all actives have a fitted effect of over 50% in size
HCV inh: blocks hepatitis C virus | 3.4% of 340,000 active | Huh7.5.1 HCVcc-Cre infection, luciferase reporter, 44 h | Potency, µM (top dose mostly 41.8 µM), without a hit: top-dose activity change, negative = inhibition, actives largely listed as inhibitors
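Cells (1,000/well) were plated 4 h before compound, then infected with HCVcc-Cre virus (~0.5 moi). After 44 h further culture, infection was read as luciferase luminescence following a 15 min substrate incubation at room temperature.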
FMDV inh: antivirals against foot and mouth disease virus; FMDV antiviral cell-based qHTS; Potency, µM (titrated, usually from 57.9 µM), for the others: at the highest dose activity change, negative = inhibition, most hits filed as inhibitors; 1.2% of 410,000 active; calls by dose curve; tested in HEK293T cells; further: read-out not given here; nearly all actives have a fitted effect of over 45% in size
RE007 growth inh: less growth of the S. pombe RE007 Vpr strain; AID 651644; Potency, µM (doses to about 92.2 µM), for inactives: top-dose activity change, negative = less growth, most hits filed as inhibitors; S. pombe RE007 Vpr strain, BacTiter-Glo ATP luminescence, 24 h; 0.21% of 360,000 active; active means well fitted falling curve with a large enough effect; inconclusive means small, poorly fitted or top-dose-only effect; inactive means no such curve, though single readings can be large or run the other way; further: nearly all actives have a fitted effect of over 50% in size
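Fission yeast strain RE007, carrying one chromosomally integrated HIV-1 vpr copy, was seeded at OD 0.01 in PMG+AL medium with 23 nL pinned compound. After 24 h at 30 °C and 99% humidity, viability was read by BacTiter-Glo luminescence.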
* hit, by the source's call; ? = inconclusive; . = no result shown; [ ] = remark or other dose. An excerpt weighted towards active compounds, which were near 7.2% of everything screened. Unless noted, the call rests on the fitted dose curve; in most records, active means well fitted curve in the direction sought with a large enough effect; inconclusive means small, poorly fitted or top-dose-only effect, or another doubt; inactive means no such curve, though single readings can be large; an effect the other way counts as inactive or inconclusive. On the % scale 0 is the no-effect control and ±100 the full control effect; potency means the concentration at half of the fitted maximal effect.

SMILES	Marburg entry inh	Sm TGR block	Lassa entry inh	HCV inh	FMDV inh	RE007 growth inh
COc1ccc(NC(=O)C(C)n2nnc3sc(-c4ccccc4)cc3c2=O)cc1Cl (centres undefined)	-1%[46.1 µM]	-9%	25%[46.1 µM]	.	-9%	.
COc1ccc(NC(=O)CC(C(=O)O)C(C)c2ccccc2)cc1 (centres undefined)	21%[46.1 µM]	5%	8%[46.1 µM]	0%	-11%	9%
CC(=O)c1ccc(C(=O)NCc2nc(-c3ccccc3NC(=O)c3cc(C)oc3C)oc2C)cc1	.	.	.	.	10%	.
CCc1ccc(C(=O)c2cn(CC(=O)Nc3ccc(Cl)cc3)c3cc4c(cc3c2=O)OCO4)cc1	4.5µM*	-1%	?	.	0%	.
Oc1c(Br)cc(C=Nc2ccc3nc(-c4ccccc4)[nH]c3c2)c(O)c1Br	?	18µM*	-27%[46.1 µM]	-17%	-13%	-9%
O=S(=O)(NCc1ccccc1)NCc1cccc(C(F)(F)F)c1	?	17%	-3%[46.1 µM]	8%	20%	-22%
Cc1ccc(NC(=O)Nc2cccs2)c(C)c1	9%[46.1 µM]	-15%	.	.	?	.
CCOc1cc(/C=N\Nc2ncc(F)c(N3CCOCC3)n2)ccc1Oc1nc(Cl)ncc1F	?	6%	?	10µM*	16µM*	-8%
C=CCc1cccc(CNc2c(C)n(C)n(-c3ccccc3)c2=O)c1O	4%	-1%	15%	32µM*	18%	-9%
CCN1CCN(Cc2cc(C(C)(C)C)c(O)c(C(C)(C)C)c2)CC1	.	2.8µM*	.	.	.	.
CN1CCN(C(c2ccc(F)cc2)c2nnnn2Cc2cccs2)CC1 (centres undefined)	?	-27%	22%	-7%	-6%	-14%
COc1ccc(-c2cc(C(=O)N/N=C/c3cccnc3)c3ccccc3n2)cc1	?	-27%	10µM*	-7%	6%	-18%
CCn1c(C)c(C(C)=O)c(N2CCN(c3ccccc3)CC2)nc1=S	-5%	0%	2%	-16%	-8%	3%
CCOC(=O)N1CCN(C(=O)c2ccc(Cn3c(=S)[nH]c4ccc(Br)cc4c3=O)cc2)CC1	?	-3%	4µM*	?	?	-4%
COc1cccc(NC(=O)CSc2nc(=O)n(Cc3ccccn3)c3c2CCC3)c1	.	0%	-1%[46.1 µM]	.	35%	.
Cc1cc(C(=O)CN2CCCC2)c(C)n1-c1ccc(F)cc1	-1%[46.1 µM]	45µM*	0%[46.1 µM]	-6%	-13%	-9%
C#CCN1C(=O)[C@]2(O[C@H](COc3ccccc3)CC3=C2CCC3)c2ccccc21	-41%[14.2 µM]	.	?	.	.	.
O=C1NC(=S)N(c2ccccc2F)C(=O)/C1=C\c1cccs1	?	7.9µM*	8%	3%	32µM*	27%
Fc1ccc(C(OCCN2CCCC2)c2ccc(F)cc2)cc1	?	-4%	-19%	?	-24%	1%
O=C(Nc1ccccc1)N1CCC2(CC1)CCN(S(=O)(=O)c1ccccc1)CC2	.	.	.	.	-1%	.
O=C(CCS(=O)(=O)c1cccs1)Nc1ccc(C(=O)Nc2ccccc2F)cc1	-1%[46.1 µM]	-3%	11%[46.1 µM]	.	-8%	.
CCCCCCCCCC(=O)O	.	.	.	-7%	-14%	-19%
CCOC(=O)c1ccc(S(=O)(=O)Nc2ccc3cn[nH]c3c2)cc1	-27%	7%	?	11µM*	-19%	1%
O=C(C1=C(O)C(=O)N(CCN2CCOCC2)C1c1ccc(Cl)cc1)c1cc2ccccc2o1 (centres undefined)	.	28µM*	.	11%	-20%	1%
Cc1nc2c(-c3ccccc3)c(C)nn2c(C)c1CCC(=O)NCc1cccc(Cl)c1	-15%[46.1 µM]	0%	30%[46.1 µM]	.	-10%	.
Cc1cc(C(O)c2ncc(-c3ccccc3)[nH]2)ccc1F (centres undefined)	.	.	.	.	60%	-23%
COC1=CC2C(=O)C(C(c3ccccc3)C2C)C1(O)c1cccc(OC)c1 (centres undefined)	15%[14.2 µM]	.	.	.	.	.
COc1cccc(NC(=O)Nc2nc(-c3ccc(OC)c(OC)c3)cs2)c1	?	10%	?	2.8µM*	25µM*	1%
O=[N+]([O-])c1ccc(S(=O)Cc2ccccc2)c([N+](=O)[O-])c1 (centres undefined)	?	.	11µM*	?	14µM*	5.6µM*
